Experimental data taken from PubChem BioAssay.
The source made the active and inactive calls. Unless noted, no rule for the calls is given here.

How the values were obtained:
[1] = HepG2 liver cancer cell viability effects, profiling panel, resazurin fluorescence, 24 h, PK04 Diversity Set (AID 1172); conditions: higher = more signal; also: test concentration not given here
[2] = basal S. cerevisiae growth modulation, no modifier, primary screen, OD600, strain BY4716, 24 h, basal condition (AID 1173); conditions: OD600, 24 h, higher = more signal, called active from +8 up or from −8 down
[3] = MM1S myeloma cell viability, profiling panel, resazurin fluorescence, basal, 24 h, PK04 Diversity Set (AID 1174); conditions: higher = more signal, called active from +8 up or from −8 down;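 also: MM1S multiple myeloma cell line; test concentration not given here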
[4] = molecular target: Dihydroorotate dehydrogenase (quinone), mitochondrial (Plasmodium falciparum (isolate 3D7)) (UniProt Q08210); test: PfDHODH enzyme inhibitors, primary screen, biochemical, C-terminal His tag, absorbance 600 nm (AID 1175); conditions: DCIP absorbance 600 nm, higher = more signal, called active from +8 up or from −8 down;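 also: recombinant parasite enzyme with a five histidine tag at its C terminus; test concentration not given here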
[5] = P. aeruginosa biofilm formation inhibitors, primary screen, strain PAO1, LB-PBS medium, absorbance 600 nm (AID 1176); also: test concentration not given here; conditions: P. aeruginosa PAO1 growth/biofilm, A600, 12 h; higher = more signal
[6] = S. cerevisiae RM11-1a growth modifiers, primary screen, strain RM11-1a, OD600, basal, 24 h (AID 1177); conditions: OD600, 24 h, higher = more signal, called active from +8 up or from −8 down;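 also: cultures grown under basal conditions with no added stressor; test concentration not given here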
[7] = E. coli acrAB mutant growth effects, primary screen, E. coli filamentation inducers, strain DRC39, OD650, 24 h (AID 1178); conditions: higher = more signal, called active from +8 up or from −8 down;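 also: growth measured as culture turbidity by optical density at 650 nm; test concentration not given here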
[8] = E. coli acrAB mutant growth effects, primary screen, E. coli filamentation inducers, strain DRC39, OD650, 48 h (AID 1179);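 also: screen aims at cell division blockers that make cells filament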; conditions: E. coli DRC39 delta-acrAB growth, higher = more signal, called active from +8 up or from −8 down
[9] = RPMI8226 myeloma cell viability, profiling panel, resazurin fluorescence, basal, 24 h, PK04 Diversity Set (AID 1180); conditions: higher = more signal;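 also: RPMI8826 multiple myeloma cell line at 5000 cells per well; test concentration not given here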
[10] = molecular target: E3 ubiquitin-protein ligase XIAP (Homo sapiens) (UniProt P98170); test: XIAP binders, primary screen, biophysical, small-molecule microarray, fluorescence 635 nm (AID 1181); conditions: small-molecule microarray binding, higher = more signal;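 also: score merges 667 nm emission and signal to noise over triplicate slides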
E3 ubiquitin-protein ligase XIAP (Homo sapiens), sequence (P98170 whole entry, looked up): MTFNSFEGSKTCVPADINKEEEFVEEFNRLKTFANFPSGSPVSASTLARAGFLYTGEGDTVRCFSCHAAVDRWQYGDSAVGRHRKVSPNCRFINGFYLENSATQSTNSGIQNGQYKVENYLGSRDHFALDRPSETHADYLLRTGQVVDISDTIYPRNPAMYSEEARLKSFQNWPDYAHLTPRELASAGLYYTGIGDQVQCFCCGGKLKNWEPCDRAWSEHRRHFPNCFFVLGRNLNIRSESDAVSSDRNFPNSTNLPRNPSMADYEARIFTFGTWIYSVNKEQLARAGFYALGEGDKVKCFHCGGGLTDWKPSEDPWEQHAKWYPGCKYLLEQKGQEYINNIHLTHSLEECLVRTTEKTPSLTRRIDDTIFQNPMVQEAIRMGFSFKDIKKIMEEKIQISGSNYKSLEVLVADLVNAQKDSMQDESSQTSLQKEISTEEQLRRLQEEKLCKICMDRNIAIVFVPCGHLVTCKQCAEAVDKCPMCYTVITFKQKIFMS

Dihydroorotate dehydrogenase (quinone), mitochondrial (Plasmodium falciparum (isolate 3D7)), sequence (Q08210 whole entry, looked up): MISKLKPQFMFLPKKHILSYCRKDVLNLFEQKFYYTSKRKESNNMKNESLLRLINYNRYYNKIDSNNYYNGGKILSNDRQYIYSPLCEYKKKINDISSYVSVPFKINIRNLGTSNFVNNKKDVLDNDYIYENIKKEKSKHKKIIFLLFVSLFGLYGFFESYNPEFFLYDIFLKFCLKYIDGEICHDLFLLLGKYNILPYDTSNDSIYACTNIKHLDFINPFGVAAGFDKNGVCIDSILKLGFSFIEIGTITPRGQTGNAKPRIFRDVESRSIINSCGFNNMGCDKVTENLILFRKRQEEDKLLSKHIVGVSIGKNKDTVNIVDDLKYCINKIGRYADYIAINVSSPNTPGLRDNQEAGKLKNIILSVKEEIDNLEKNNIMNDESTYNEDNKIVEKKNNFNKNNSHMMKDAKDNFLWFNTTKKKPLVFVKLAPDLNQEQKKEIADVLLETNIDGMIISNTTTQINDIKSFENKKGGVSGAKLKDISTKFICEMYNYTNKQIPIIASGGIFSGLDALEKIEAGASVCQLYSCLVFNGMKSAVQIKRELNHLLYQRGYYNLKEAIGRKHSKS

| Structure (SMILES) | z-score [1] | z-score [2] | z-score [3] | composite z-score [4] | z-score [5] | z-score [6] | z-score [7] | z-score [8] | z-score [9] | composite z-score [10] |
| --- | --- | --- | --- | --- | --- | --- | --- | --- | --- | --- |
| C=C(COC)/C(=C/C[C@H](OC(=O)c1ccncc1)c1ccc(CO)o1)c1cc(C(=O)OC)ccc1OC | -0.0086 | -0.154 (inactive) | -0.486 (inactive) | -1.02 (inactive) | 1.11 (inactive) | -0.328 (inactive) | -0.268 (inactive) | 0.0389 (inactive) | 0.343 | -0.168 |
| CO[C@@H]1COC(=O)CC=C[C@@H](C)[C@@H]2C=C[C@H](O)[C@@H](COC(=O)[C@H](C)NC(=O)CC=C[C@H]1C)O2 | 0.592 | -0.0997 (inactive) | 0.945 (inactive) | -1.15 (inactive) | -0.786 (inactive) | -1 (inactive) | 0.574 (inactive) | -0.637 (inactive) | 1.61 | -0.102 |
| C=CC[C@@H]1C=C[C@H](ON=Cc2ccc(C(=O)N3[C@H](c4ccc(C)cc4)[C@@H](C)CC[C@H]3C(=O)OC)cc2)[C@@H](CO)O1 | 0.456 | -0.0957 (inactive) | -0.435 (inactive) | 0.16 (inactive) | 0.547 (inactive) | 0.674 (inactive) | 0.442 (inactive) | 0.226 (inactive) | 0.0719 | -0.16 |
| C#CCCCON=C1C[C@@H](O)[C@@H](O)[C@@H]2[C@@H]3C(=O)N([C@@H](C)c4ccccc4)C(=O)[C@@H]3CC[C@H]12 | -0.331 | -1.27 (inactive) | 0.8 (inactive) | -2.87 (inactive) | -0.389 (inactive) | -1.35 (inactive) | -0.0604 (inactive) | -0.12 (inactive) | 0.357 | 0.0537 |
| O=C1[C@H]2[C@H]3[C@H](O)[C@H](O)CC(=NOC[C@@H](O)COCc4ccco4)[C@H]3CC[C@H]2C(=O)N1c1cccc(Oc2ccccc2)c1 | 0.957 | 0.22 (inactive) | -0.654 (inactive) | -0.365 (inactive) | 0.741 (inactive) | -0.183 (inactive) | 0.916 (inactive) | 1.33 (inactive) | -0.192 | -0.295 |
| CCOC(=O)[C@H](CC(C)C)NC(=O)CCC1CC(OC(=O)NCc2cccc3ccccc23)CC2(CCCC(COC(=O)NCCN3CCOCC3)O2)O1 (stereo not given in full) | 1.29 | -0.996 (inactive) | 1.09 (inactive) | -0.247 (inactive) | 0.131 (inactive) | -0.613 (inactive) | -0.404 (inactive) | -0.88 (inactive) | 1.19 | -0.0143 |
| COC(=O)[C@]1(CO)N=C(c2ccc(OCCCO)cc2)O[C@@H]1c1ccccc1N=[N+]=[N-] | -0.318 | -0.114 (inactive) | -0.198 (inactive) | 0.482 (inactive) | 0.205 (inactive) | -0.709 (inactive) | -0.131 (inactive) | 0.57 (inactive) | -0.459 | 0.964 |
| Cc1cc2c(nc1C)CCCN2CC(O)CN1CCN(C)CC1 (stereo not given) | -0.406 | -0.428 (inactive) | -0.709 (inactive) | -1.14 (inactive) | 1.02 (inactive) | -0.185 (inactive) | -0.233 (inactive) | -0.125 (inactive) | -0.0252 | 1.64 |
| COC(=O)c1c(CC[C@@H](CO)NC(=O)N[C@H](Cc2ccccc2)Cn2cc(-c3ccccc3N)nn2)oc(C(C)=O)c1C(=O)OC | -0.601 | -1.2 (inactive) | 0.505 (inactive) | -0.433 (inactive) | -0.109 (inactive) | -0.053 (inactive) | 1.18 (inactive) | 0.561 (inactive) | 0.336 | -0.127 |
| Cc1ccc(S(=O)(=O)N[C@@H]2COC(=O)[C@H](C)COC(=O)CC=C[C@H]2C)cc1 | 0.285 | 0.773 (inactive) | 0.222 (inactive) | 0.576 (inactive) | -0.601 (inactive) | 1.3 (inactive) | -0.0401 (inactive) | -1.2 (inactive) | 0.242 | -0.13 |
| CC(C)NC(=O)[C@@H]1c2ccccc2C(=O)N(CC23CC4CC(CC(C4)C2)C3)[C@H]1c1ccc(CO)cc1 | 0.64 | -1.23 (inactive) | 0.955 (inactive) | 0.61 (inactive) | 0.553 (inactive) | -1.52 (inactive) | 0.765 (inactive) | 1.59 (inactive) | 0.834 | -0.0172 |
| COCCCNC(=O)[C@@]1(CCS(=O)(=O)c2ccccc2)N=C(c2ccc(OCCCO)cc2)O[C@H]1c1ccccc1 | 1.62 | -0.44 (inactive) | 0.745 (inactive) | 0.514 (inactive) | 0.0963 (inactive) | -0.287 (inactive) | 1.34 (inactive) | 0.953 (inactive) | 0.806 | 0.14 |
| C=C(/C(=C/C[C@H](OC(C)=O)c1ccc(OCCO)cc1)c1cnc2ccccc2c1)C(C)C | 1.93 | -1.34 (inactive) | -0.97 (inactive) | -5.53 (inactive) | -0.092 (inactive) | -0.705 (inactive) | 0.263 (inactive) | -0.511 (inactive) | -0.853 | 0.102 |
